TCR CD3 inh = blocks the human TCR-CD3 interaction. hit rate 0.37% among 360,000. TAMRA-labeled TCR probe fluorescence, biochemical. inhibition, % at 9.4 µM; in the data active = inhibition above about 19%;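 note: recombinant mutant TCR 2C K166C tagged with TAMRA read by polarization; 0% = receptor in buffer alone and 100% = receptor with positive control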
PAFAH1B2 inh = blocks human PAF acetylhydrolase 1b catalytic subunit 2; P68402; recombinant PAFAH1B2, FP-rhodamine activity probe, fluorescence polarization; inhibition, % at 3.39 µM; hit rate 1.2% among 340,000; AID 492953;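 active = inhibition above the mean of all tested compounds plus 3 SD, cut at about 24% in these data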;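 note: 0% = enzyme with DMSO and 100% = wells lacking PAFAH1B2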
Target sequence (P68402 whole entry, looked up): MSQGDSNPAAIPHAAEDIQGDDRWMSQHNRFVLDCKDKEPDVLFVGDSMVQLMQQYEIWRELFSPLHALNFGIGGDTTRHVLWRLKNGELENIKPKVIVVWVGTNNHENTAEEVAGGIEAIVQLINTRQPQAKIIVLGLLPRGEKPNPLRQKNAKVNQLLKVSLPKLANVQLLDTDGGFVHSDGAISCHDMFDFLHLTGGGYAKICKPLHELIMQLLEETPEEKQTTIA
PAFAH1B3 inh = inhibitors of human PAFAH1B3; Q15102; recombinant PAFAH1B3, FP-rhodamine probe, fluorescence polarization; inhibition, % at 3.39 µM; hit rate 0.28% among 340,000;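 active = inhibition above the screen-wide average of all tested compounds plus 3 SD, cut at about 25% in these data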;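 note: 0% = enzyme with DMSO only and 100% = wells lacking PAFAH1B3 protein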
Target sequence (Q15102 whole entry, looked up): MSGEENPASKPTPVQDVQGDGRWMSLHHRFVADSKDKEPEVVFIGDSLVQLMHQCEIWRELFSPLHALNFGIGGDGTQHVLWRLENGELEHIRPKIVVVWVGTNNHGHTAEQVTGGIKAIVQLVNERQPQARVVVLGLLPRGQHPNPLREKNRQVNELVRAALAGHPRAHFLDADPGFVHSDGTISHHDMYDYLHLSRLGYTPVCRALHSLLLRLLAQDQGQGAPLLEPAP
pPAFAH inh = inhibitors of human plasma PAF acetylhydrolase (pPAFAH); Q13093; recombinant pPAFAH, FP-rhodamine probe fluorescence polarization; inhibition, % at 3.39 µM; hit rate 1.5% among 330,000; AID 463082;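 active = inhibition above the mean inhibition across the screen plus 3 SD, cut at about 25% in these data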;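 note: inhibitors block binding of the rhodamine activity-based probe so polarization drops; 0% = enzyme with DMSO and 100% = wells lacking pPAFAH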
PAFAH2 inh = inhibitors of human PAFAH2 | Q99487 | recombinant PAFAH2, FP-rhodamine activity probe, fluorescence polarization | inhibition, % at 3.39 µM | hit rate 0.99% among 340,000 | AID 492956;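 active = inhibition above the mean over all tested compounds plus 3 SD, cut at about 30% in these data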;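 note: inhibitors block probe labeling of enzyme so polarization drops; 0% = enzyme with DMSO and 100% = wells lacking PAFAH2 protein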
PAFAH2 FP conf = PAFAH2 (human) inhibition, confirmed; shares compounds with PAFAH2 inh; recombinant PAFAH2, FP-rhodamine activity probe, fluorescence polarization; inhibition, % at 3.39 µM; hit rate 65% among 2,300;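 active = mean inhibition over three repeats above a set limit taken from the earlier primary screen, cut at about 30% in these data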;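 note: inhibitor blocks binding of rhodamine activity probe so polarization falls; 0% = enzyme with DMSO and 100% = wells lacking PAFAH2 protein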
Starred values were filed as active, the others as inactive; nt = no result given. The list is not random: actives were taken first. Their share in the collection is about 2.7%.

SMILES | TCR CD3 inh | PAFAH1B2 inh | PAFAH1B3 inh | pPAFAH inh | PAFAH2 inh | PAFAH2 FP conf
Cc1[nH]n(-c2ccccc2)c(=O)c1N=Nc1ccccc1C(=O)O | 4 | 4 | 10 | 8 | 5 | nt
O=C(OCc1nnc(-c2ccccc2)o1)c1ccccc1 | 1 | 1 | 1 | 8 | 57* | 50*
COc1cccc(/C=C/C(=O)OCC(=O)NCc2ccco2)c1OC | 2 | 0 | 7 | 10 | 66* | 53*
NC(=O)Nc1ccc(C(=O)OCC(=O)NC2CCCCC2)cc1 | -2 | 0 | 9 | 4 | 81* | 80*
Cn1cccc1C(=O)OCC(=O)N1CCc2ccccc2C1 | 5 | nt | nt | nt | nt | nt
CCCCOCCCNC(=O)C[C@H]1C[C@@]2(C(=O)OC)C(=C[C@H](C(C)(C)C)O[C@@H]2C)N(Cc2ccc3c(c2)OCO3)C1=O | -10 | nt | nt | nt | nt | nt
COc1ccc(OC)c(/C=C2\SC(=S)N(C(C(=O)O)c3ccccc3)C2=O)c1 (stereo unspecified) | -4 | 0 | 6 | 4 | 32* | 15
Nc1c(Cl)cc(Cl)cc1C(=O)OCC(=O)N1CCCC1=O | nt | 14 | 0 | 3 | 40* | 36*
CC(C)n1nnnc1SCC(=O)N1CCN(Cc2ccc3c(c2)OCCO3)CC1 | -2 | 4 | 0 | -2 | 4 | nt
CC(=O)c1ccc(S(=O)(=O)Nc2ccc(N3CCOCC3)cc2)cc1 | 8 | -2 | 0 | 3 | 1 | nt
CCOC(=O)c1c(C)[nH]c(C(=O)OCC(=O)NC2(C#N)CCCCC2)c1C | 5 | 1 | 3 | 5 | 57* | 52*
Cc1ccc(NC(=O)C2(C)CCN2C(=O)Cc2ccc(C(C)C)cc2)cc1 (stereo unspecified) | -2 | nt | nt | nt | nt | nt
CCN(CC)S(=O)(=O)c1cccc(-c2csc(C)n2)c1 | 6 | 2 | 14 | 11 | -4 | nt
O=C(COC(=O)c1cc(S(=O)(=O)N2CCCC2)ccc1O)Nc1ccc(F)cc1F | 5 | 8 | 0 | 0 | 42* | 21
O=C(COC(=O)c1cccs1)Nc1ccc(Cl)cn1 | 9 | 3 | 10 | 4 | 67* | 73*
CC(C)CNC(=O)COC(=O)c1ccc(F)cc1Cl | -5 | 4 | -3 | 13 | 35* | 19
CCOC(=O)c1ccccc1NC(=O)COC(=O)c1ccc(OCC(=O)N2CCOCC2)c(OCC)c1 | 8 | -5 | -1 | nt | 35* | 24
O=C(COC(=O)c1ccccc1)NC12CC3CC(CC(C3)C1)C2 | 13 | 3 | 2 | 5 | 79* | 89*
COc1cc2c(C(F)(F)F)c(-c3ccsc3)oc(=O)c2cc1OC | -3 | 2 | 7 | 8 | 59* | 39*
CC(C)c1ccc(N=c2c([N+](=O)[O-])nn(-c3ccc4c(c3)OCCO4)n2O)cc1 | -2 | 2 | 5 | 10 | 8 | nt
O=C(N/N=C/c1ccc(OC(=O)c2ccc(Br)cc2)cc1)c1ccncc1 | 0 | 0 | 8 | -4 | 0 | nt
CNS(=O)(=O)c1cccc(C(=O)OCC(=O)NC2CCCC(C)C2C)c1 (stereo unspecified) | 2 | 16 | 1 | 4 | 63* | 49*
O=C(NCc1ccccc1)C1COc2ccccc2O1 (stereo unspecified) | -2 | 4 | 2 | 5 | -2 | nt
COc1ccc(N2C(=O)NC3CC2(C)Oc2ccc(Cl)cc23)cc1OC (stereo unspecified) | -3 | 0 | 9 | 6 | 6 | nt
CC(C)NC(=O)NC(=O)COC(=O)/C=C/c1ccc2c(c1)OCO2 | 3 | 2 | 5 | -4 | 7 | nt
SMILES | TCR CD3 inh | PAFAH1B2 inh | PAFAH1B3 inh | pPAFAH inh | PAFAH2 inh | PAFAH2 FP conf
NC(=O)/C(=C\c1ccco1)NC(=O)c1ccco1 | -3 | nt | nt | nt | nt | nt
COc1cccc(-c2nc(CS(=O)(=O)CC(=O)Nc3ccccc3Cl)c(C)o2)c1 | 6 | 5 | 6 | 1 | -1 | nt
COc1ccc(CCNC(=O)COC(=O)C2CC2C)cc1OC (stereo unspecified) | -5 | 2 | 6 | -1 | -1 | nt
O=C(COC(=O)c1ccc(Cl)cc1[N+](=O)[O-])NC(=O)c1ccccc1 | 0 | 4 | 13 | 1 | 2 | nt
O=C(COC(=O)c1cccc(S(=O)(=O)N2CCc3ccccc32)c1)NCc1ccco1 | 3 | 5 | 8 | 13 | 33* | 20
CC(OC(=O)CCC1CCCCC1)C(=O)Nc1ccc(S(N)(=O)=O)cc1 (stereo unspecified) | 0 | 3 | -2 | 0 | -6 | nt
O=C(COC(=O)c1cccs1)NCC1CCCO1 (stereo unspecified) | 2 | 3 | 0 | 5 | 35* | 16
CC(=O)c1ccc(NC(=O)COC(=O)c2ccc(F)cc2F)cc1 | 4 | 3 | -11 | 19 | 28 | nt
O=C(COC(=O)c1ccc2ncsc2c1)Nc1cccc(Cl)c1 | -10 | -3 | -3 | -6 | 92* | 77*
Nc1ccc(C(=O)Oc2ccc([N+](=O)[O-])cc2)cc1 | -10 | 5 | -4 | 2 | 32* | 29
O=C(COC(=O)CCc1c[nH]c(=O)[nH]1)Nc1cccc(Cl)c1 | -9 | -3 | -9 | -3 | 35* | 29
CCOC(=O)c1c(C)n(-c2ccc(C)cc2)c2c(C(C(C)=O)C(=O)O)c(Br)c(O)c(O)c12 (stereo unspecified) | 1 | -3 | -5 | 18 | 81* | 75*
O=C(CCc1ccco1)CCc1ccco1 | -3 | 0 | -5 | nt | 5 | nt
CCC(=O)OC1(C)C(=O)C=C2C=C(CCCC(=O)OC)OC=C2C1=O (stereo unspecified) | 10 | -4 | 3 | 16 | 4 | nt
O=C(O)/C=C/C(=O)Nc1ccc(S(=O)(=O)Nc2nccs2)cc1 | 0 | 6 | 12 | -2 | 0 | nt
CCOc1cc(C(=O)OCC(=O)Nc2ncc(Cl)c(C)c2Cl)ccc1OCC(=O)N1CCOCC1 | 1 | 0 | 3 | 7 | 55* | 54*
Cc1cc(C)c(S(=O)(=O)N2CCN(C(=O)N3CCOCC3)CC2)c(C)c1 | -4 | 7 | 6 | -1 | 28 | nt
O=C(O)CCc1[nH]c2ccccc2c1Sc1ccccc1 | -9 | 10 | 4 | 10 | 31* | 25
COc1cccc(/C=C/C(=O)OCC(=O)NCC2CCCCC2)c1OC | 2 | 0 | 4 | 8 | 80* | 79*
CCOc1ncccc1C(=O)OCC(=O)Nc1cccc(C(C)=O)c1 | 7 | 6 | 9 | 19 | 62* | 55*
Cc1ccc(C(=O)OCC(=O)NC2CCCCC2)o1 | 10 | 4 | 5 | 8 | 68* | 46*
Cc1ccc(NC(=O)COC(=O)c2ccc3c(c2)OCCO3)cc1 | -1 | -3 | 8 | 9 | 86* | 85*
CC1CCCCC1NC(=O)COC(=O)c1cccn1C (stereo unspecified) | -2 | 0 | 0 | 8 | 85* | 68*
O=C(CNCc1ccc(F)cc1)Nc1ccc(C(=O)N2CCCCC2)cc1 | 0 | 3 | 5 | -1 | -2 | nt
